Compound activity (PubChem BioAssay)
The list is not random: actives were taken first. Their share in the collection is about 5.3%.
FMDV inh – blocks foot and mouth disease virus; FMDV antiviral cell-based qHTS; Potency, µM (doses to about 57.9 µM), for the others: at the top dose activity change, negative = inhibition, usual class: inhibitors; 410,000 compounds, 1.2% hits; AID 1159524; calls by dose curve; tested in HEK293T cells; also: read-out not given here; nearly all actives have a fitted effect of over 45% in size
VACV Venus inh – inhibitors of vaccinia virus (Venus reporter); Vaccinia virus Venus reporter expression, fluorescence; Potency, µM (highest dose often 36.5 µM), inactives show top-dose activity change, negative = inhibition, hits mostly inhibitors; 330,000 compounds, 0.46% hits; calls by dose curve; tested in A549 cells; also: nearly all actives have a fitted effect of over 30% in size
MARV entry inh – Marburg virus entry inhibition. Marburg virus pseudotyped entry inhibition, cell reporter. Potency, µM (highest dose often 37.8 µM), for inactives: top-dose activity change, negative = inhibition, usual class: inhibitors. 300,000 compounds, 1.8% hits; calls by dose curve; tested in HEK293 cells
Vaccinia mCherry – vaccinia inhibition (mCherry reporter). Vaccinia virus mCherry reporter infection, fluorescence. Potency, µM (doses to about 36.5 µM), for inactives: top-dose activity change, negative = inhibition, most hits filed as inhibitors. 310,000 compounds, 0.63% hits; calls by dose curve; tested in A549 cells; also: nearly all actives have a fitted effect of over 35% in size
HCV inh – HCV inhibition. AID 651820. Potency, µM (top dose mostly 41.8 µM), for the others: at the highest dose activity change, negative = inhibition, hits mostly inhibitors. Huh7.5.1 HCVcc-Cre infection, luciferase reporter, 44 h. 340,000 compounds, 3.4% hits; active = well fitted inhibition curve with a large enough effect; inconclusive = small, poorly fitted or top-dose-only effect, or another doubt; inactive = no such curve, though single readings can be large or run the other way
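After 44 h co-culture of compound, cells and HCVcc-Cre (~0.5 moi), substrate is added for 15 min at room temperature and luciferase measured over 15 sec. Cells were seeded at 1,000/well and pre-cultured 4 h.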
LASV entry inh – Lassa virus entry inhibition; 300,000 compounds, 1.2% hits; AID 540256; Lassa virus pseudotype entry inhibition, cell reporter; Potency, µM (top dose mostly 37.9 µM), without a hit: at the highest dose activity change, negative = inhibition, actives largely listed as inhibitors; calls by dose curve; tested in HEK293 cells; also: nearly all actives have a fitted effect of over 50% in size
* hit, by the source's call; i = inactive; ? = inconclusive; / = not tested or not shown; ! = not active in a repeat; [ ] = another dose, or the depositor's remark. % is scaled to controls: 0 for no effect and ±100 for the full control effect; potency is read from the fitted curve at half-maximal effect.

SMILES | FMDV inh | VACV Venus inh | MARV entry inh | Vaccinia mCherry | HCV inh | LASV entry inh
O=S(=O)(Nc1cccc2ccccc12)c1ccccc1 | 37.4% | -7.2% | -2.5% | ? | -3.3% | 6.7%
COc1ccccc1-c1cc(C(F)(F)F)nc(S(=O)(=O)CCCC(=O)N2CCCCC2C)n1 (configuration not stated) | 7.94µM* | -20.9% | ? | -27.1% | ? | ?
COc1cc(OC)cc(C(=O)O/N=C(\N)c2ccncc2)c1 | 8.9% | -23.9% | -0.5% | -9.9% | -27.4% | 14.0%
Cc1cccc(N2CCN(S(=O)(=O)c3cc(-c4cc(C)no4)ccc3C)CC2C)c1 (configuration not stated) | 0.0% | / | / | / | 3.98µM* | /
CCCCC1(Cc2cccc([N+](=O)[O-])c2)C(=O)N(c2ccccc2)N(c2ccccc2)C1=O | ? | -29.7% | 15.8µM* | -9.6% | 6.31µM* | ?
COc1ccc(OCC(O)Cn2c(=N)n(Cc3ccccc3)c3ccccc32)cc1 (configuration not stated) | ? | / | 4.11µM* | / | 10µM* | ?
CC(=O)Nc1ccc2nc(NC(=O)COc3ccccc3C)sc2c1 | 20.3% | 0.7% | 12.7% | -13.3% | -16.5% | 11.6%
CC[C@]12c3[nH]c4cc(-c5ccco5)ccc4c3CCN1C(=O)[C@@H](CC(=O)NC/C=C(\C)CCC=C(C)C)C[C@@H]2C(=O)N1CCN(C(=O)C2CC2)CC1 | ? | ? | / | ? | 15.8µM* | /
CCOC(=O)c1nn(-c2ccccc2)c(C#N)c1NC(=O)c1nn(CC)cc1Br | 4.2% | -18.3% | 0.1% | -4.6% | ? | ?
Cc1ccc(NC(=O)C2CCN(S(=O)(=O)c3ccc4c(c3)CCCC(=O)N4)CC2)c(Cl)c1 | ? | -2.8% | / | -11.0% | / | ?
N=c1n(Cc2ccccc2)c2ccccc2n1CC(O)COc1ccc(Cl)cc1Cl (configuration not stated) | 35.5µM* | ? | ? | ? | 11.2µM* | ?
CCOc1ccc(CCNC(=O)c2cnc3sc(N4CCCC4)nn3c2=O)cc1 | 28.2µM* | ? | / | ? | / | ?
O=C(C(=C1N(Cc2ccc(Cl)nc2)CCN1Cc1ccc(Cl)nc1)[N+](=O)[O-])C(Cl)Cl | -3.1% | / | / | / | -4.9% | /
CCc1ccc(S(=O)(=O)NCc2nc(N3CCCC3)c3cccc(C)c3n2)cc1 | 9.0% | 0.7% | / | -0.6% | / | /
Nc1ccc(C#Cc2cncnc2Nc2ccc(OCc3cccc(F)c3)c(Cl)c2)cc1 | / | / | / | / | / | 3.15µM*
COc1ccccc1CCC(=O)N(Cc1ccccc1)c1c(N)n(Cc2ccccc2)c(=O)[nH]c1=O | -29.3% | -18.2% | -24.1% | ? | 1.12µM* | ?
Cc1c(-c2ccc(Br)cc2)nc2ccccn12 | 34.3% | -25.8% | ? | -10.6% | -21.1% | ?
O=C(CSC1=NCCN1)NC(c1ccccc1)c1ccccc1 | 31.6µM* | -13.7% | -18.3% | -5.3% | 10µM* | ?
Cc1sc2ncnc(NCc3ccccc3)c2c1C | 28.2µM* | ? | -27.4% | / | 5.62µM* | -23.3%
COc1cccc(Cn2cnc3c(NS(=O)(=O)c4cccc(Cl)c4Cl)c(C)c(C)cc32)c1 | ? | / | ? | / | 12.6µM* | ?
O=C(Nc1cccc(C(F)(F)F)c1)C1CCN(S(=O)(=O)c2cccs2)CC1 | 0.0% | -11.7% | ? | -6.8% | / | 10.8%[46.1 µM]
